Bioassay records: PubChem, Johns Hopkins Ion Channel Center
KCNQ2 inh: inhibitors of rat KCNQ2 potassium channel. CHO-K1 KCNQ2, FluxOR thallium flux, 20 min; active compounds read low. B-score at 10 µM. 310,000 tested, 1.1% active;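 active means fluorescence ratio B-score at most minus 3 library SDs, with starting brightness B-score within 2 library SDs, cut at about -5.5 in these data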
Target sequence (O88943 whole entry, looked up): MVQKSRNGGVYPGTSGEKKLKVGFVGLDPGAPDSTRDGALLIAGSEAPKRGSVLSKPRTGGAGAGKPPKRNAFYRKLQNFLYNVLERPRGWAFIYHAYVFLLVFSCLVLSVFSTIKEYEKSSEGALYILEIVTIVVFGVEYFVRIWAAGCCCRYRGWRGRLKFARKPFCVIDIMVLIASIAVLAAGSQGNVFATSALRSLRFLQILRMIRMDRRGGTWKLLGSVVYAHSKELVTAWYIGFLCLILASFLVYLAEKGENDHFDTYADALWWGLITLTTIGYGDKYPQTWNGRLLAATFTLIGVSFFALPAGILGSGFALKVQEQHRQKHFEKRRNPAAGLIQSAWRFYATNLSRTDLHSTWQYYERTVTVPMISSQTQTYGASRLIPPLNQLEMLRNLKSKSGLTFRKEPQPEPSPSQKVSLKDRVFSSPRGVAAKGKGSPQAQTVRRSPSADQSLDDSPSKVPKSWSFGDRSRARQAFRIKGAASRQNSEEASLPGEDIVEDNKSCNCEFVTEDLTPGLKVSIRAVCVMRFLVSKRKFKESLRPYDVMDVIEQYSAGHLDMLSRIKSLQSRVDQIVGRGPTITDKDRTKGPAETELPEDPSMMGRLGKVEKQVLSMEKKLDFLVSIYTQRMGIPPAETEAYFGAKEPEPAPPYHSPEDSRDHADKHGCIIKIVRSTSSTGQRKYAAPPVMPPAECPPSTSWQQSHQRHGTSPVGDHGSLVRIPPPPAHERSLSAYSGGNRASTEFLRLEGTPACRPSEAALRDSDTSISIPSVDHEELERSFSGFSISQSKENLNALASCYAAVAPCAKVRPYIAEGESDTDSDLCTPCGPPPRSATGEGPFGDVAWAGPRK
KCNQ2 enhance: potentiators of rat KCNQ2 potassium channel; O88943; 310,000 tested, 0.54% active; B-score at 10 µM; AID 2239; CHO-K1 KCNQ2, FluxOR thallium flux fluorescence; active compounds read high;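 active means fluorescence ratio B-score at least 3 SD of library B-scores, with initial fluorescence B-score within 3 of them, cut at about 5.3 in these data; same plate scores as AID 2156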;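 further: B-score of peak minus minimum over baseline fluorescence ratio after K+ and Tl+ stimulus; positive B-score means potentiation of KCNQ2 with more thallium influx and brighter signal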
KCNQ2 block conf: rat KCNQ2 channel inhibition, confirmatory screen | shares compounds with KCNQ2 inh | KCNQ2-expressing cells, thallium flux; active compounds read low | activity change, negative = inhibition, % at 10 µM | 1,000 tested, 57% active
KCNQ1 spec: human KCNQ1 activity in KCNQ2 inhibitor specificity screen; shares compounds with KCNQ2 inh; activity change, negative = inhibition, % at 10 µM; KCNQ1-expressing cells, FluxOR thallium flux fluorescence; active compounds read low; 1,000 tested, 15% active; AID 493026;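 active means activity change at least 3 SD of negative controls below their mean in both duplicate wells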;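 further: CHO cells stably transfected with KCNQ1 and depolarized by potassium stimulus; peak minus minimum fluorescence over baseline after thallium addition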
CHO Tl ctr: counter-screen for KCNQ2 inhibitors: effect in parental CHO cells. shares compounds with KCNQ2 inh. thallium flux counter-screen; active compounds read low. activity change, % at 10 µM. 1,000 tested, 14% active
KCNQ2 inh confirm: confirmation of rat KCNQ2 potassium channel inhibitors | shares compounds with KCNQ2 inh | KCNQ2-expressing cells, automated patch clamp current | calls only at 10 µM | 550 tested, 49% active | AID 588531
Each line names hits and unclear results; the compound was inactive in the other large screens (follow-up assays come after a bar, where shown). This is a sample that favours compounds with a hit; in the whole collection about 1.6% have one here. Unless noted, how the calls were made is not given here.

O=C(Nc1ccc2c(c1)OCCO2)c1cc2sccc2n1Cc1ccccc1	none (no result: KCNQ2 enhance)
COc1cc(CNc2ccc(N3CCN(C(C)=O)CC3)cc2)ccc1OCc1ccccc1	none (no result: KCNQ2 enhance)
CCNC(=O)C(=O)NCC(c1ccc2c(c1)OCO2)N1CCOCC1 (stereo not given)	none
CCN(CC(=O)Nc1ccccc1C(F)(F)F)C(=O)c1cc(-c2ccccc2)nn1-c1ccccc1	KCNQ2 inh -9.3 | KCNQ2 block conf inactive | KCNQ1 spec inactive | CHO Tl ctr inactive
CC(C)CCNc1nc(-c2ccco2)c2c(c1C#N)CCCC2	KCNQ2 inh -6.8 | KCNQ2 block conf inactive | KCNQ1 spec inactive | CHO Tl ctr inactive
CCOC(=O)Cn1c(S(=O)(=O)Cc2ccccc2)nc2ccccc21	none
CCn1c(SCC(=O)N/N=C(/C)c2ccncc2)nc2ccccc21	none
COc1ccccc1CN(C)C(=O)c1cc(-c2cc(OC)c(OC)c(OC)c2)nc2ccccc12	none (no result: KCNQ2 enhance)
Cc1cccc(-c2cc3nc(-c4ccccc4)cc(N4CCC5(CC4)OCCO5)n3n2)c1	KCNQ2 inh -8.1 | KCNQ2 block conf -30% | KCNQ1 spec inactive | CHO Tl ctr inactive | KCNQ2 inh confirm inactive
NS(=O)(=O)c1ccc(NCc2ccccc2OCc2ccccc2F)cc1	none
CN(C)C=Nc1ccccc1C1C=NNC1=O (stereo not given)	none (no result: KCNQ2 enhance)
COC(=O)c1sc2nc(N3CCCCC3)c3c(c2c1N)CCCC3	none
COc1ccc(Br)cc1CSC(=N)N	none
Cc1ccc(C(=O)NCC(=O)OCC(=O)N2CC(C)OC(C)C2)cc1 (stereo not given)	none
O=c1nc(SCc2c(F)cccc2Cl)nc(-c2ccc(Cl)cc2)[nH]1	none
CCOC(=O)c1c(NC(=O)CS(=O)(=O)c2cn(CC)c3ccccc23)sc2c1CCCC2	KCNQ2 inh -11 | KCNQ2 block conf -36% | KCNQ1 spec inactive | CHO Tl ctr inactive | KCNQ2 inh confirm active
COc1cccc(OC)c1C(=O)Nc1ccccc1Sc1ccccc1	KCNQ2 inh -6.98 | KCNQ2 block conf inactive | KCNQ1 spec inactive | CHO Tl ctr inactive
CCN(CC)S(=O)(=O)c1cc(OC)ccc1N=Nc1ccc(O)c2ncccc12	none
COc1cc2c(cc1OC)C(c1ccc(-c3ccc(Cl)c(Cl)c3)o1)=NCC2	KCNQ2 inh -8.8
COC(=O)/C(=C\Nc1ccc(Cl)c2ccccc12)c1ncc(C(F)(F)F)cc1Cl	KCNQ2 inh -8.45 | KCNQ2 block conf -18.0% | KCNQ1 spec inactive | CHO Tl ctr inactive | KCNQ2 inh confirm inactive
COC(=O)Cc1ccc(NC(=S)N2CCN(c3ccc(F)cc3)CC2)cc1	none
CCOC(=O)c1c(-c2ccccc2)csc1NC(=O)CSc1ccccc1	KCNQ2 inh -8.2 | KCNQ2 block conf -38% | KCNQ1 spec -27% | CHO Tl ctr inactive | KCNQ2 inh confirm inactive
COc1ccc(C(=O)O/N=C2\C(=O)N(C)c3ccccc32)cc1	none (no result: KCNQ2 enhance)
Cc1ccc(N(CC(O)Cn2c3ccccc3c3ccccc32)S(C)(=O)=O)cc1 (stereo not given)	none (no result: KCNQ2 enhance)
CCCCC(CC)COC1(c2ccccc2)OC(=O)c2ccccc21 (stereo not given)	KCNQ2 inh -9.7 | KCNQ2 block conf -33% | KCNQ1 spec inactive | CHO Tl ctr inactive | KCNQ2 inh confirm inactive
O=C(NCCCn1cccn1)C1CCC(=O)N(Cc2ccccc2F)C1 (stereo not given)	none
Fc1ccc(Nc2nc(N3CCOCC3)c3ccccc3n2)cc1	none (no result: KCNQ2 enhance)
Cc1csc2nc(CSc3ccc(Cl)cc3)cn12	KCNQ2 inh -11 | KCNQ2 block conf -38% | KCNQ1 spec -43% | CHO Tl ctr -35% | KCNQ2 inh confirm active
O=C(NCCS(=O)(=O)N1CCN(c2ccccc2F)CC1)c1ccc(Br)cc1	none (no result: KCNQ2 enhance)
Clc1ccc(SCc2cn3ccsc3n2)cc1	none (no result: KCNQ2 enhance)
Cc1cc(C)c(NC(=O)CSc2nc3[nH]ncc3c(=O)[nH]2)c(C)c1	none
C/C(=N\NC(=O)c1c[nH]c2ccccc12)c1ccc(C)o1	none
Cc1ccc(Oc2c(C(N)=O)cc([N+](=O)[O-])cc2[N+](=O)[O-])cc1	none (no result: KCNQ2 enhance)
O=C(Nc1ccc(C(=O)O)cc1)/C(=C\C=C\c1ccccc1)NC(=O)c1ccccc1Br	none (no result: KCNQ2 enhance)
CC(C)(C)N(Cc1ccccc1)C(=O)COC(=O)c1cccc([N+](=O)[O-])c1	KCNQ2 inh -7 | KCNQ2 block conf inactive | KCNQ1 spec inactive | CHO Tl ctr inactive
CC(C(=O)Nc1ccccc1C(F)(F)F)N1CCN(C)CC1 (stereo not given)	none (no result: KCNQ2 enhance)
O=C(/C=C/c1ccccc1Cl)c1cccnc1	KCNQ2 inh -8 | KCNQ2 block conf -36% | KCNQ1 spec -32% | CHO Tl ctr -32% | KCNQ2 inh confirm inactive
CCN(CC)CC(=O)Nc1sc(C)cc1C(=O)c1ccc(C)cc1	KCNQ2 inh -6.7 | KCNQ2 block conf -23% | KCNQ1 spec inactive | CHO Tl ctr inactive | KCNQ2 inh confirm inactive
O=C(CCC(=O)N1CCSc2ccccc21)NCCc1ccccc1	none
O=C(Nc1ccccc1N1CCN(c2ccccc2)CC1)c1ccccc1	none
Cc1cc(C(=O)CSc2ccc(Cl)cc2)cc(C)c1OC(=S)N(C)C	KCNQ2 inh -8.7 | KCNQ2 block conf inactive | KCNQ1 spec inactive | CHO Tl ctr inactive
COc1ccc(/C=N/N2CCN(c3ccccc3OC)CC2)cc1OC	none
CC(=O)Nc1ccc(NC(=O)CC23CC4CC(CC(C4)C2)C3)cc1	none
CCCc1cc(=O)[nH]c(Nc2ccc(Cl)cc2)n1	none (no result: KCNQ2 enhance)
CCN(Cc1ccccc1)C(c1ccc(C)cc1)c1nnnn1C(C)(C)C (stereo not given)	KCNQ2 inh -11
COc1ccc(-n2nc(C(=O)NCC(=O)NCCC3=CCCCC3)c3ccccc3c2=O)cc1	none (no result: KCNQ2 enhance)
CC(C)CCN(C(=S)Nc1cccc(C(F)(F)F)c1)C(C)c1ccccn1 (stereo not given)	KCNQ2 inh -6.1
O=C(Cc1ccccc1)NC1c2ccccc2-c2ccccc21	KCNQ2 inh -6.8 | KCNQ2 block conf inactive | KCNQ1 spec inactive | CHO Tl ctr inactive
Cc1ccc2nc(-c3ccccc3)cc(C(=O)N(C)CC(=O)Nc3ccccc3Br)c2c1	KCNQ2 inh -8.1 | KCNQ2 block conf inactive | KCNQ1 spec inactive | CHO Tl ctr inactive
CC(=O)c1cnn(-c2c(Cl)cc(Cl)cc2Cl)c1C	none
Cc1nnc(SCC(=O)Nc2ccc(O)cc2)c2ccccc12	KCNQ2 inh -5.63
Cc1ccc(C2(CCNC(C)c3cccs3)CCOC(C(C)C)C2)cc1 (stereo not given)	none (no result: KCNQ2 enhance)
